# From the supplement of paper PMC8183993
# Several values for one entry are separate records, joined by “and”; a condition that tells them apart may be missing. Identical values can stand only once. Counter-ions that a name gives are not always drawn. ± gives the standard deviation of the averaged measurements. The full ranking holds about 3,200 compounds; the median of “nuclei count (viability) relative to DMSO” is about 99, and the lowest 2% start at about 16. The entries come from a sample that favours the lowest values as a whole.
# System: U2OS
# Experiment: nuclei count (viability) relative to DMSO (% of DMSO); higher = more viable cells
# Conditions: 10 µM; 24 h
# Procedure: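 Primary image-based screen in U2OS cells: compounds at 10 uM for 24 h, then a 1 h o-propargyl-puromycin (OPP) pulse, click labelling, and high-throughput microscopy. Mean cytoplasmic OPP intensity and nuclei count were normalised to DMSO wells within each plate (DMSO = 100) and averaged over triplicate plates.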
row,Compound,nuclei count
1,"C/C=C1\NC(=O)[C@H]2CSSCC/C=C/[C@H](CC(=O)N[C@H](C(C)C)C(=O)N2)OC(=O)[C@H](C(C)C)NC1=O [Romidepsin (FK228 ,depsipeptide)]",8.81
2,CC#CCOC(=O)C1=CCCN(C)C1 [Arecaidine but-2-ynyl ester tosylate],101
3,CNC(=O)c1cc(Oc2ccc(NC(=O)Nc3cc(C(C)(C)C)nn3-c3ccc4ncccc4c3)c(F)c2)ccn1 [DCC-2036 (Rebastinib)],70.1
4,C=CC(=O)c1ccc2ccccc2c1,105
5,NC(=O)c1ccncc1 [Isonicotinamide],99.6
6,O=C(/C=C/c1ccc2ccccc2n1)c1ccncc1,11.3
7,COC(=O)C1=C(C)NC(C)=C(C(=O)OCCSc2ccccc2)C1C (stereo unspecified),97.8
8,CCS(=O)(=O)N1CCC[C@@H]2CN3CCc4cc(OC)ccc4[C@@H]3C[C@@H]21,101
9,CC1=CC(=O)c2ccccc2C1=O [Menadione],54.1
10,O=C1c2ccccc2C(=O)c2c1ccc(O)c2O [Alizarin],89.7
11,CC[C@H](C)[C@H](N)C1=N[C@H](C(=O)N[C@@H](CC(C)C)C(=O)N[C@H](CCC(=O)[O-])C(=O)N[C@H](C(=O)N[C@H]2CCCCNC(=O)[C@H](CC(N)=O)NC(=O)[C@@H](CC(=O)[O-])NC(=O)[C@H](Cc3cnc[nH]3)NC(=O)[C@@H](Cc3ccccc3)NC(=O)[C@H]([C@@H](C)CC)NC(=O)[C@@H](CCCN)NC2=O)[C@@H](C)CC)CS1.[Zn+2] [Bacitracin zinc],109
12,CC(C)NCC(O)COc1ccc(COCCOC(C)C)cc1 (racemic) [(±)-Bisoprolol hemifumarate],102
13,CCC[C@H](NC(=O)/C(C#N)=C/c1cccc(Br)n1)c1ccccc1,5.45
14,N#C/C(=C\c1ccc(O)c(O)c1)C(=O)Nc1ccccc1,83.4
15,N#C/C(=C\c1ccc(O)c(O)c1)C(=O)NCc1ccccc1,102 and 98.5
16,"C[C@H](NC(=O)/C(C#N)=C/c1ccc(O)c(O)c1)c1ccccc1 [Tyrphostin B44, (+) enantiomer]",93.4
17,C[C@H](NC(=O)/C(C#N)=C/c1cccc(Br)n1)c1ccccc1,7.49 ± 1.2
18,CC(C)c1cccc(=O)c(O)c1 [Hinokitiol],87.3
19,CCC(C)[C@H](NS(=O)(=O)c1cccc2ccccc12)C(=O)N[C@H](C=O)Cc1c[nH]c2ccccc12 (stereo partly specified),90.3
20,CNC(=O)CN(CCN(CCN(CC(=O)O)CC(=O)NC)CC(=O)O)CC(=O)O.O.[Gd] [Gadodiamide (Omniscan)],101
21,Cc1ccccc1C(=O)Nc1ccc(C(=O)N2CCCC(N(C)C)c3ccccc32)cc1 (stereo unspecified) [Mozavaptan],41.2
